TrxR1 substrate = substrates of rat thioredoxin reductase 1 | purified TrxR1 substrate turnover, NADPH consumption readout | Potency, µM (series often up to 114 µM), without a hit: top-dose activity change, negative = substrate turnover | 0.01% of 390,000 active | O89049 | AID 588456; further: nearly all actives have a fitted effect of over 50% in size
Target sequence (O89049 whole entry, looked up): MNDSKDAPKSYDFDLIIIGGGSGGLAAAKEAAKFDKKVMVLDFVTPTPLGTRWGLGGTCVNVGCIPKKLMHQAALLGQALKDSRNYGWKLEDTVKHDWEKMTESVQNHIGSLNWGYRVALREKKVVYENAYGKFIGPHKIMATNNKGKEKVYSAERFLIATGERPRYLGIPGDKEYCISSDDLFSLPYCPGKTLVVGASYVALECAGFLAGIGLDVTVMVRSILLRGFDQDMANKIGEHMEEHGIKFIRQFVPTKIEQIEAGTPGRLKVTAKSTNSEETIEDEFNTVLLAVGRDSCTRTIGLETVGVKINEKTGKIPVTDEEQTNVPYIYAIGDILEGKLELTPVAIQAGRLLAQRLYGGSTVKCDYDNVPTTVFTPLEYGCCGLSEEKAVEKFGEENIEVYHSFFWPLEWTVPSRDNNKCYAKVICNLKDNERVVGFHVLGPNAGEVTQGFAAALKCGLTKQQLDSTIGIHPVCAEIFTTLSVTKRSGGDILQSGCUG
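Rat TrxR1, dispensed at 90 nM, was prereduced with 400 uM NADPH (final) for 5 min at ~22 deg C, then incubated with compound 15 min before 400 uM selenite. A first-read NADPH fluorescence drop versus no-compound background flagged substrates.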
VDR inh = inhibitors of human vitamin D receptor; P11473; VDR-SRC2-3 peptide fluorescence polarization, 2 h; Potency, µM, without a hit: max response, negative = inhibition, hits mostly inhibitors; 0.93% of 400,000 active; AID 504847
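Two reagent solutions held at 4 deg C in the dark were dispensed, compounds pinned at 23 nl, and the mixture incubated 2 h at room temperature. Read-out: fluorescence polarization of VDR–SRC2-3 peptide binding.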
GCN5L2 inh = GCN5L2 (KAT2A) acetyltransferase inhibition | Q92830 | GCN5L2 HAT assay, ThioGlo1 CoA-SH fluorescence | Potency, µM (top dose mostly 58.9 µM), for inactives: top-dose activity change, negative = inhibition, most hits filed as inhibitors | 0.21% of 390,000 active | AID 504327
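Fluorescence readout, Ex340nm/Em540nm: ThioGlo1 (50uM final) reacts with free CoA thiol released as 20nM GCN5L2 acetylates H3(1-25) peptide (75uM) using acetyl-CoA (70uM). Compound and enzyme sat 15 min beforehand; 20 min room-temperature reaction.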
TrxR1 inh = blocks rat thioredoxin reductase 1 | O89049 | recombinant rTrxR1, NADPH fluorescence consumption, selenite substrate | Potency, µM (top dose mostly 114 µM), for inactives: at the top dose activity change, negative = inhibition, actives largely listed as inhibitors | 1% of 390,000 active; further: nearly all actives have a fitted effect of over 65% in size
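Rat TrxR1 (90 nM in the dispensed reagent) was pre-reduced with 400 uM NADPH for 5 min at room temperature, then incubated with compound for 15 min. After 400 uM selenite was added, NADPH fluorescence (Ex 340/Em 450 nm) was followed for 8 min.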
* marks the source's active call; other numbers are inactive results; ? = inconclusive; · = not tested or not shown; [ ] = remark or other dose. A selection: hits, their analogues and other compounds. The true share with any hit is near 1.8%. The call rests on the fitted dose curve; in most records, active means well fitted curve in the direction sought with a large enough effect; inconclusive means small, poorly fitted or top-dose-only effect, or another doubt; inactive means no such curve, though single readings can be large; an effect the other way counts as inactive or inconclusive. On the % scale 0 is the no-effect control and ±100 the full control effect; potency means the concentration at half of the fitted maximal effect.

SMILES | TrxR1 substrate | VDR inh | GCN5L2 inh | TrxR1 inh
O=C1/C(=C/c2cccnc2)CC/C1=C\c1cccnc1 | -2.8% | -4.8% | -9.1% | -7.0%
COc1ccc(NC2=CC(c3ccc(OC)c(OC)c3)N(c3ccc(OC)cc3)C2=O)cc1 (configuration not stated) | -9.8% | -23.3% | -6.3% | ?
CCCCCC(=O)Cc1cc(O)cc(O)c1C(=O)Oc1cc(CC(=O)CCCCC)c(C(=O)O)c(OC)c1 | · | -1.7% | -25.6% | ·
CCOc1cc(/C=C2\C(=O)N(c3cccc(C(F)(F)F)c3)C(=O)c3ccccc32)ccc1O | -8.7% | ? | -26.5% | -39.5%
Cc1cccc(C=Nc2ccc3c4c(cccc24)CC3)c1O | 44.1% | 2.4% | 20µM* | -21.2%
O=C(/C=C/c1ccco1)N1CCCC(c2ccccc2)C1 (configuration not stated) | 0.2% | -23.0% | -8.6% | 31.6µM*
COc1ccc(C(C[N+](=O)[O-])c2c(C)cc3ccccn23)cc1 (configuration not stated) | 4.3% | 7.5% | -13.5% | ?
O=[N+]([O-])c1ccc(C(=S)N2CCN(c3ccc(F)cc3)CC2)cc1 | -2.4%[57.1 µM] | 79.4µM* | -5.1% | -4.5%[57.1 µM]
O=C(NP(=O)(N1CCCC1)N1CCCC1)C1=C(N2CCOCC2)/C(=C/c2cccc([N+](=O)[O-])c2)CC1 | 6.0%[57.1 µM] | -27.7% | -15.8% | -17.5%[57.1 µM]
O=C(CCN1CCC(c2cccs2)=N1)c1cccs1 | -0.5% | -13.8% | -2.8% | 22.4µM*
N#Cc1cccc(N=c2ssnc2Cl)c1 | -3.2%[57.1 µM] | ? | 6.31µM* | 1.6%[57.1 µM]
COc1cccc(-c2cc(C(F)(F)F)c(C#N)c(=O)[nH]2)c1 | 226.6%[57.1 µM] | 70.8µM* | 0.1% | 35.1%[57.1 µM]
c1ccc([C@@H]2CN3CCSC3=N2)cc1 | · | 4.6% | 6.7%[21.4 µM] | ·
Cc1ccc2c(c1)CCC2=O | 2.3% | · | · | ?
CSc1nc(O)c(C(c2ccc(OC(C)C)cc2)c2c(O)nc(SC)[nH]c2=O)c(=O)[nH]1 | 3.0%[57.1 µM] | 22.4µM* | · | 11.2µM*
c1cncc(-c2nc(-n3ccnc3)c3ccccc3n2)c1 | · | -10.6% | -5.5% | ·
CCCCC(=O)NC(=S)Nc1cccc(NC(=O)c2ccccc2)c1 | 4.8%[57.1 µM] | 24.1% | 2.5% | -50.9%
C/C=C\C=C/C(=O)Nc1cccc(C2=NOC3(C2)C[C@H](C(N)=O)N(C(=O)Cc2ccc([N+](=O)[O-])cc2)C3)c1 (some centres not stated) | 8.4%[57.1 µM] | ? | 0.2% | 7.94µM*
CC(C)NC(NC(=O)Cc1ccccc1)C(Cl)(Cl)Cl (configuration not stated) | -4.7% | 1.1% | -3.6% | -16.2%
CCOC(=O)c1c(-c2ccccc2)csc1NC(=O)c1cc(-c2ccc(Br)cc2)on1 | 18.3% | 79.4µM* | 1.4% | 5.5%
Nc1c(Br)cc(/C=C/c2ccnc3ccccc23)cc1Br | 3.7% | · | · | -8.8%
O=c1cc(-c2ccc(OCc3ccccc3)cc2)oc2cc(OCc3ccccc3)cc(OCc3ccccc3)c12 | 3.9% | -3.8% | -23.8% | 39.8µM*
O=C(NCCO)c1ccc2nc(-c3ccco3)c(-c3ccco3)nc2c1 | -2.6% | 35.5µM* | -7.0% | 8.91µM*
COc1cc(N=c2ssnc2Cl)cc(OC)c1 | -11.4% | 20µM* | 22.4µM* | ?
O=c1c(Cl)c(Cl)cnn1-c1ccccc1 | 4.8% | -0.7% | 16.5% | 14.1µM*
SMILES | TrxR1 substrate | VDR inh | GCN5L2 inh | TrxR1 inh
Oc1ccc(C(c2nnnn2C2CCCCC2)N2CCOCC2)cc1 (configuration not stated) | 5.4%[57.1 µM] | -7.7% | -6.7% | -15.3%[57.1 µM]
CCOc1c(Cl)cc(CNc2ccc(S(N)(=O)=O)cc2)cc1OC | -14.6% | -2.3% | -13.1% | -13.6%
CCCn1cnc2c(Sc3c([N+](=O)[O-])ncn3C)nc(N)nc21 | -3.7% | 0.3% | · | 3.16µM*
Cc1ccc(C)c(OC2=NS(=O)(=O)c3ccccc32)c1 | 1.5%[57.1 µM] | -16.8% | -3.0% | -18.8%[57.1 µM]
O=C(O)c1ccc(/C=C2\SC(=S)N(Nc3ccccc3)C2=O)cc1 | -7.9% | ? | -12.5% | 50.1µM*
COc1ccc(C(=O)/C=C/c2cccc(OCc3ccccc3)c2)cc1CSCC(=O)O | -7.3% | 12.6µM* | ? | ?
Cc1ccc(/C=C2/C(=O)N(c3ccccc3)C(=S)N2C)o1 | -11.9% | 79.4µM* | -7.2% | 20µM*
Cn1ccnc1Sc1cc(Cl)ccc1[N+](=O)[O-] | -5.3% | 0.9% | 2.0% | 11.9%[57.1 µM]
COc1ccccc1NC(=O)Cc1nnc(SCC(=O)Nc2ccc(F)cc2F)n1C | 4.4% | 10.1% | -0.6% | 14.9%
Cc1nnnn1/C(=C\c1ccccc1)C(=O)OCC(=O)NC(C)(C)C | -3.1% | ? | 11.5% | 50.1µM*
Cc1ccc(SCC(Cc2ccccc2)N2CCN(CC(C)C)CCC2=O)cc1 (configuration not stated) | -13.2% | -20.8% | · | ?
O=C1NN(c2ccc(Cl)c(Cl)c2)C(=O)/C1=C/c1cccc(OC(=O)c2cccs2)c1 | · | · | 35.5µM* | ·
CCCCCc1c2c(cc(O)c1C(=O)O)OC(=O)c1c(cc(OC)cc1C(=O)CCCC)O2 | 2.9%[57.1 µM] | 79.4µM* | ? | -0.2%[57.1 µM]
N#C/C(C(=O)Nc1ccc(Cl)cc1)=C(/S)Nc1ccccc1 | -9.6% | ? | 7.94µM* | -14.2%
COc1ccc(C(=O)/C=C/c2ccc(OCc3ccccc3)cc2)cc1CSCC(=O)O | -7.2% | ? | -3.6% | -4.3%
COc1ccc(OC)c(NC(=O)Cn2cc(C(=O)c3ccc(Cl)cc3)c(=O)c3cc(OC)ccc32)c1 | -7.5% | 2.4% | -4.1% | 2.5%
O=c1[nH]cnc2c1cnn2Cc1ccccc1Cl | 3.3% | 1.9% | -0.1% | 24.8%
COc1cc2nc(Cl)nc(NC(C)C)c2cc1OC | -16.9% | · | · | ?
CN(C)S(=O)(=O)c1ccc(C(=O)Oc2cc(=O)[nH]c3ccccc23)cc1 | 2.9% | -12.8% | -5.3% | 14.1µM*
O=C(/C=C/c1ccccc1)N1CCC(c2ccccc2)C1 (configuration not stated) | 1.6% | -8.8% | -0.7% | 11.4%
CCC(C)Cn1cnc2c(Sc3c([N+](=O)[O-])ncn3C)nc(N)nc21 (configuration not stated) | 1.2% | -3.4% | · | 2.82µM*
O=C(c1cnccn1)N1CCC2(CC1)CN(Cc1ccccc1)C2 | · | 1.4% | 4.9% | ·
CCOC(=O)/C(=C\c1ccccc1)NC(=O)c1ccccc1 | -7.8% | -0.1% | -0.9% | -2.3%
COc1ccc(OC)c(CCNC(=O)c2cc3c(-c4ccccc4F)nn(C)c3s2)c1 | -9.6% | -2.4% | -5.4% | 4.3%
CN1CCN(c2ncc3nc(CCc4ccccc4)c(=O)n(C)c3n2)CC1 | · | -2.8% | -13.0% | ·
NS(=O)(=O)c1ccc(-c2ccc(/C=C3\C(=O)Nc4ccccc43)o2)cc1 | · | · | -9.5% | ·
CN(CCOC(=O)/C=C/c1ccco1)Cc1ccccc1 | -0.7% | -15.6% | -5.8% | 44.7µM*

Compound activity deposited in PubChem by National Center for Advancing Translational Sciences (NCATS).
